This is part of a sample that, as a whole, favours compounds with a hit. Of some 79,000 tested, about 15% had one in any assay. Unmarked numbers belong to inactive results. Active and inactive are the calls of the source. Cut-off read from the data, not from the text of the source: active = growth inhibition above about 70%; inactive = the rest.

Test [1] is described as follows: NCI Yeast Anticancer Drug Screen. Data for the rad50 strain (AID 155).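 Note: 0% = growth of vehicle-only cultures of the same strain.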 Conditions: S. cerevisiae rad50 strain growth inhibition, stronger effect = higher value. The method, boiled down:
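Relative growth inhibition (compound vs vehicle) was measured in yeast with a defined repair-gene alteration.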

Test [2] is described as follows: NCI Yeast Anticancer Drug Screen. Data for the mec2-1 strain (AID 157). The note with it: S. cerevisiae mec2-1 strain, stronger effect = higher value. The method, boiled down: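 Each compound was tested on mec2-1 yeast, a strain altered in DNA damage repair or cell cycle control. Growth inhibition is reported relative to vehicle.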
Test [3] in a line: NCI Yeast Anticancer Drug Screen. Data for the sgs1 mgt1 strain (AID 161).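 Note: 0% = growth of cultures given vehicle only.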 The note with it: S. cerevisiae sgs1 mgt1 strain, stronger effect = higher value. The method, boiled down:
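Test agents were incubated with a DNA-repair-mutant yeast strain. Growth was then read and compared against vehicle-treated controls.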

Test [4] can be described thus: NCI Yeast Anticancer Drug Screen. Data for the cln2 rad14 strain (AID 165).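 Note: 0% = growth equal to vehicle treated cultures.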 The note with it: S. cerevisiae cln2 rad14 strain, stronger effect = higher value. In outline: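 Test compounds were added to cln2 rad14 yeast cultures; inhibition of growth was then determined by comparison with vehicle treatment.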
The nature of test [5]: NCI Yeast Anticancer Drug Screen. Data for the bub3 strain (AID 167). The note with it: S. cerevisiae bub3 mutant strain, stronger effect = higher value. The method, boiled down: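 Screening used yeast with an engineered genetic alteration affecting cell cycle control. Compound-exposed cultures were compared with vehicle cultures, and reduced growth was taken as inhibition.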
A short description of test [6]: NCI Yeast Anticancer Drug Screen. Data for the mlh1 rad18 strain (AID 175). The note with it: S. cerevisiae mlh1 rad18 strain growth inhibition, stronger effect = higher value. In outline: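 Inhibition values reflect reduced growth of mutant yeast versus vehicle-treated controls following compound exposure; the mutations affect DNA damage repair.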
The mark [7] stands for this setting: at 5.0 µM (retest, dose inferred, filed as 0.5).
The mark [8] stands for this setting: at 50.0 µM (retest, dose inferred, filed as 5.0).

For `COC(=O)C12OCC34C(CC5C(C)C6=CC(=O)OC6=CC5(C)C3C(O)C1O)OC(=O)C(OC(C)=O)C24` (stereo not given), the growth inhibition in test [1] (setting [7]) was 69%; in test [1] (setting [8]), 99% (active); in test [1] (at 50.0 µM), 91.6% (active); in test [2] (setting [7]) it was 66%; in test [2] (setting [8]), 99% (active); in test [2] (at 50.0 µM) it was 93.4% (active). Besides, the growth inhibition is 63% in test [3] (setting [7]); 99% (active) in test [3] (setting [8]); 92.2% (active) in test [3] (at 50.0 µM); 64% in test [4] (setting [7]); 99% (active) in test [4] (setting [8]); 91.7% (active) in test [4] (at 50.0 µM). Besides, the growth inhibition in test [5] (setting [7]) was 68%; in test [5] (setting [8]) it was 99% (active); in test [5] (at 50.0 µM) it was 92.5% (active); in test [6] (setting [7]), 79% (active); in test [6] (setting [8]) it was 99% (active); in test [6] (at 50.0 µM), -22%.

For `Cc1c(N=Nc2ccc(Br)cc2)c(-c2ccccc2)nn1C(=S)S`, the growth inhibition in test [1] (setting [7]) was -1%; in test [1] (setting [8]), 20%; in test [1] (at 50.0 µM), 88.7% (active); in test [2] (setting [7]), 2%; in test [2] (setting [8]), 26%; in test [2] (at 50.0 µM), 88% (active). Moreover, the growth inhibition in test [3] (setting [7]) is 3%; in test [3] (setting [8]), 45%; in test [3] (at 50.0 µM), 90.5% (active); in test [4] (setting [7]), 4%; in test [4] (setting [8]), 34%; in test [4] (at 50.0 µM) it was 51.5%. Moreover, the growth inhibition in test [5] (setting [7]) is 3%; in test [5] (setting [8]), 74% (active); in test [5] (at 50.0 µM) it was 86.6% (active); in test [6] (setting [7]), 1%; in test [6] (setting [8]), 31%; in test [6] (at 50.0 µM) it was 92.7% (active).

Regarding `CCC(=O)NC1=C(Cl)C(=O)c2ccccc2C1=O`, the growth inhibition in test [1] (setting [7]) is 99% (active); in test [1] (setting [8]), 99% (active); in test [1] (at 50.0 µM) it was 99.2% (active); in test [2] (setting [7]), 100% (active); in test [2] (setting [8]) it was 99% (active); in test [2] (at 50.0 µM) it was 98.2% (active). For the same compound, the growth inhibition in test [3] (setting [7]) was 100% (active); in test [3] (setting [8]) it was 100% (active); in test [3] (at 50.0 µM), 98.2% (active); in test [4] (setting [7]) it was 99% (active); in test [4] (setting [8]), 100% (active); in test [4] (at 50.0 µM) it was 86.2% (active). Also, the growth inhibition was 99% (active) in test [5] (setting [7]); 99% (active) in test [5] (setting [8]); 98.9% (active) in test [5] (at 50.0 µM); 99% (active) in test [6] (setting [7]); 99% (active) in test [6] (setting [8]); 98.5% (active) in test [6] (at 50.0 µM).

As to `Cc1ccc(S(=O)(=O)NNc2nc(N(C)C)nc(N(C)C)n2)cc1`, the growth inhibition in test [1] (setting [7]) was 1%; in test [1] (setting [8]) it was 7%; in test [1] (at 50.0 µM), 9.15%; in test [2] (setting [7]) it was 7%; in test [2] (setting [8]) it was 14%; in test [2] (at 50.0 µM) it was 5.4%. The growth inhibition in test [3] (setting [7]) was 3%; in test [3] (setting [8]) it was 13%; in test [3] (at 50.0 µM), 5.5%; in test [4] (setting [7]) it was 4%; in test [4] (setting [8]) it was 4%; in test [4] (at 50.0 µM), 52.2%. Also, the growth inhibition was -1% in test [5] (setting [7]); 4% in test [5] (setting [8]); 4.4% in test [5] (at 50.0 µM); 2% in test [6] (setting [7]); 8% in test [6] (setting [8]); 3.85% in test [6] (at 50.0 µM).

Turning to `CN(Cc1ccccc1)CC(O)c1cc(-c2ccc(Cl)cc2)nc2ccccc12` (stereo not given), the growth inhibition in test [1] (setting [7]) was -1%; in test [1] (setting [8]), 99% (active); in test [1] (at 50.0 µM) it was 98.8% (active); in test [2] (setting [7]) it was 2%; in test [2] (setting [8]), 100% (active); in test [2] (at 50.0 µM), 98.5% (active). Besides, the growth inhibition in test [3] (setting [7]) was 24%; in test [3] (setting [8]) it was 100% (active); in test [3] (at 50.0 µM) it was 99.2% (active); in test [4] (setting [7]), 1%; in test [4] (setting [8]), 99% (active); in test [4] (at 50.0 µM), 98.4% (active). Further, the growth inhibition in test [5] (setting [7]) was 7%; in test [5] (setting [8]), 99% (active); in test [5] (at 50.0 µM), 98% (active); in test [6] (setting [7]), 10%; in test [6] (setting [8]), 99% (active); in test [6] (at 50.0 µM) it was 98.3% (active).

`COc1cc[c]([Sn]([O][Sn]([Cl])([c]2ccc(OC)cc2)[c]2ccc(OC)cc2)[c]2ccc(OC)cc2)cc1`: the growth inhibition is 47% in test [1] (setting [7]); 95% (active) in test [1] (setting [8]); 27.7% in test [1] (at 50.0 µM); 31% in test [2] (setting [7]); 86% (active) in test [2] (setting [8]); 32.9% in test [2] (at 50.0 µM). Moreover, the growth inhibition in test [3] (setting [7]) is 58%; in test [3] (setting [8]), 98% (active); in test [3] (at 50.0 µM) it was 69.8%; in test [4] (setting [7]) it was 28%; in test [4] (setting [8]), 88% (active); in test [4] (at 50.0 µM), 53.5%. The growth inhibition was 50% in test [5] (setting [7]); 96% (active) in test [5] (setting [8]); 71.3% (active) in test [5] (at 50.0 µM); 55% in test [6] (setting [7]); 94% (active) in test [6] (setting [8]); 73.7% (active) in test [6] (at 50.0 µM).

`COc1cc(C=Nc2ccc(Cl)cc2)ccc1OC(=O)c1ccccc1`: the growth inhibition is 6% in test [1] (setting [7]); -8% in test [1] (setting [8]); 18% in test [1] (at 50.0 µM); -6% in test [2] (setting [7]); -5% in test [2] (setting [8]); -37% in test [2] (at 50.0 µM). Also, the growth inhibition in test [3] (setting [7]) is -2%; in test [3] (setting [8]) it was -1%; in test [3] (at 50.0 µM) it was -3.8%; in test [4] (setting [7]) it was 26%; in test [4] (setting [8]), 21%; in test [4] (at 50.0 µM), 7.55%. The growth inhibition in test [5] (setting [7]) was 27%; in test [5] (setting [8]) it was 30%; in test [5] (at 50.0 µM), -6.5%; in test [6] (setting [7]) it was 3%; in test [6] (setting [8]) it was -18%; in test [6] (at 50.0 µM), 11.1%.

Consider `FC(F)(F)c1ccc(NC(=S)SCc2ccc3c(c2)OCO3)cc1`, for which the growth inhibition in test [1] (setting [7]) was -5%; in test [1] (setting [8]), 0%; in test [1] (at 50.0 µM), 74.5% (active); in test [2] (setting [7]) it was -5%; in test [2] (setting [8]), -1%; in test [2] (at 50.0 µM), 95% (active). Besides, the growth inhibition in test [3] (setting [7]) is -3%; in test [3] (setting [8]) it was 25%; in test [3] (at 50.0 µM), 93.3% (active); in test [4] (setting [7]), -11%; in test [4] (setting [8]), -15%; in test [4] (at 50.0 µM), 86.3% (active). The growth inhibition is -8% in test [5] (setting [7]); -6% in test [5] (setting [8]); 87% (active) in test [5] (at 50.0 µM); -8% in test [6] (setting [7]); 24% in test [6] (setting [8]); 93.2% (active) in test [6] (at 50.0 µM).

Consider `CCOC(=O)C1(C#N)C(=O)CSC1=Nc1ccccc1Cl` (stereo not given), for which the growth inhibition in test [1] (setting [7]) was -7%; in test [1] (setting [8]), -14%; in test [1] (at 50.0 µM), -5.95%; in test [2] (setting [7]) it was -16%; in test [2] (setting [8]), -11%; in test [2] (at 50.0 µM) it was -8.75%. Besides, the growth inhibition was -4% in test [3] (setting [7]); -2% in test [3] (setting [8]); 25% in test [3] (at 50.0 µM); 13% in test [4] (setting [7]); 17% in test [4] (setting [8]); -9.95% in test [4] (at 50.0 µM). Besides, the growth inhibition in test [5] (setting [7]) is -14%; in test [5] (setting [8]) it was -10%; in test [5] (at 50.0 µM), 18.4%; in test [6] (setting [7]), -33%; in test [6] (setting [8]), -54%; in test [6] (at 50.0 µM), -3.4%.

For the compound `C=C1C2Oc3ccccc3C1N(c1ccccc1)O2` (stereo not given), the growth inhibition in test [1] (setting [7]) is 9%; in test [1] (setting [8]), 23%; in test [1] (at 50.0 µM), 35%; in test [2] (setting [7]), 8%; in test [2] (setting [8]) it was 35%; in test [2] (at 50.0 µM), 19.9%. The growth inhibition in test [3] (setting [7]) is 4%; in test [3] (setting [8]) it was 62%; in test [3] (at 50.0 µM) it was 66%; in test [4] (setting [7]) it was 4%; in test [4] (setting [8]), 24%; in test [4] (at 50.0 µM), 39.1%. Besides, the growth inhibition in test [5] (setting [7]) was 1%; in test [5] (setting [8]) it was 26%; in test [5] (at 50.0 µM), 9.45%; in test [6] (setting [7]) it was 5%; in test [6] (setting [8]), 35%; in test [6] (at 50.0 µM), 70.5% (active).

Source of the values: PubChem BioAssay (NCI).
